Screens from PubChem.
Most compounds without a hit are left out; they make up all but 2.9% or so of the library.
GDH-TPI counter-1 – GDH-TPI coupling enzyme inhibitors, primary screen, artefact control for M. tuberculosis FBA inhibitor project, biochemical, absorbance, full deck; GDH-TPI coupled enzyme counterscreen, NADH absorbance; inhibition, % at 4.8 µM; hit rate 1.2% among 360,000; AID 588335, 2011; in the data active means inhibition above about 30%;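 further: 0% = DMSO wells and 100% = wells lacking the enzyme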
FadD28 FP inh – inhibitors of FadD28 bisubstrate probe binding, primary screen, biochemical, fluorescence polarization, single point | Mycobacterium tuberculosis FadD28 fatty-acid-AMP ligase | inhibition, % at 12.5 µM | hit rate 0.22% among 360,000 | AID 588549, 2011; in the data active means inhibition above about 8.5%, passing the limit was not always enough
Mtb FBA inh – Mtb FBA enzyme inhibitors, primary screen, biochemical, fluorescence, strain H37Rv; hit rate 2.3% among 360,000; inhibition, % at 1 µM; purified M. tuberculosis FBA, fluorescence read-out;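 further: 0% = vehicle and 100% = reference inhibitor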
Target sequence (P9WQA3 whole entry, looked up): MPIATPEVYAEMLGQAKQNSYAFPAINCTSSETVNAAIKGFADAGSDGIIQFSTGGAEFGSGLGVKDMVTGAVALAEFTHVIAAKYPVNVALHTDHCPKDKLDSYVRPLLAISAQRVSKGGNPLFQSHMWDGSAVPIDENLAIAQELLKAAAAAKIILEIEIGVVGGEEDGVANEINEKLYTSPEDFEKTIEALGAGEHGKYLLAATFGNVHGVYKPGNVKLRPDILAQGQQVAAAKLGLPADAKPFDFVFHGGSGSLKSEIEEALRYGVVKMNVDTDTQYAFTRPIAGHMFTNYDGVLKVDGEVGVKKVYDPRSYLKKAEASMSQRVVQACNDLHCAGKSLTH
Mtb hypoxia rep – PubChem AID 1159583; M. tuberculosis hypoxia-regulated fluorescent reporter, fluorescence; fluorescence inhibition, % (test concentration not listed); hit rate 0.1% among 300,000; in the data active means fluorescence inhibition mostly above about 23%, no sharp cut-off; inactive means mostly below about 17%
Mtb BioA inh – M. tuberculosis BioA enzyme inhibitors, primary screen, biochemical, plate reader, single point, HTS; 7,8-diaminopelargonic acid synthase BioA (Mycobacterium tuberculosis); purified M. tuberculosis BioA enzyme; inhibition, % at 9.99 µM; hit rate 0.096% among 360,000; in the data active means inhibition above about 40%
Mtb FBA inh conf – M. tuberculosis aldolase blockers, biochemical, fluorescence, strain H37Rv, confirmation | hit rate 78% among 5,600 | shares compounds with Mtb FBA inh | inhibition, % at 1 µM | purified M. tuberculosis FBA, fluorescence read-out;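 further: 0% = vehicle wells and 100% = reference inhibitor wells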
GDH-TPI counter-2 – GDH-TPI coupling enzyme inhibitors, artefact control for M. tuberculosis FBA inhibitor project, biochemical, fluorescence, high throughput; inhibition, % at 1 µM; shares compounds with Mtb FBA inh; hit rate 81% among 5,600; GDH-TPI coupled enzyme counterscreen; in the data active means inhibition above about 10%
Numbers without * were called inactive; . = no result given. Unless noted, no stated cut-off is given here; in the data, active means inhibition above about 27%; inactive means the rest.

SMILES | GDH-TPI counter-1 | FadD28 FP inh | Mtb FBA inh | Mtb hypoxia rep | Mtb BioA inh | Mtb FBA inh conf | GDH-TPI counter-2
CCOC(=O)N1CCN(C(=O)c2cn(CC(C)C)c(=O)c3c2c2ccccc2n3C)CC1 | 17.7 | -1.9 | 31.4* | 7.5 | -1.9 | 49.9* | 46.6*
Cc1cccc(Nc2nc(N3CCN(C)CC3)nc(N)c2[N+](=O)[O-])c1 | 22.6 | -4.5 | -6.6 | 11.3 | . | . | .
CCc1cc(=O)oc2cc(OCC(=O)N3CC[C@@]4(O)CCCC[C@H]4C3)ccc12 | 28.4 | 0.5 | 30.3* | . | -1.2 | 64.2* | 48.4*
Cc1ccc(NC(=O)CN2C(=O)N/C(=C/c3ccco3)C2=O)cc1 | 11.2 | -1.9 | -0.6 | . | -0.1 | . | .
O=C(C=Cc1cccs1)c1cccs1 | 14.5 | -2.9 | -1.0 | 18.5 | -0.1 | . | .
O=[N+]([O-])c1ccc(O)c(C=NN=C2c3ccccc3-c3ccccc32)c1 | . | . | . | 3.0 | . | . | .
